Here are results for nine compounds from PubChem BioAssay.

Test [1] can be described thus: E. coli DRC41 culture turbidity changes, primary screen, E. coli filamentation inducer project, strain DRC41, OD650, 48 h (AID 1152).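 Further: E. coli MC1000 strain DRC41 lacking acrAB efflux pump and sulA.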 Particulars: E. coli DRC41 (acrAB sulA), higher = more signal, called active from +8 up or from −8 down.
Test [2] is described as follows: small-molecule binders of probe aLefty1, primary screen, biochemical, small-molecule microarray, 635/667 nm fluorescence (AID 1153).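 Further: score merges spot fluorescence with signal-to-noise ratio from the scanned slide images.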 Particulars: higher = more signal.
Test [3] can be described thus: PSAC antagonists in infected red cells, primary screen, cell-based, P. falciparum Indochina, OD700, 1 h (AID 1154). Particulars: P. falciparum Indochina infected RBC osmotic lysis, higher = more signal, called active from +8 up or from −8 down.
Test [4] can be described thus: PSAC antagonists in infected red cells, primary screen, cell-based, P. falciparum Indochina, OD700, 2 h (AID 1155).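 Further: lysis reports solute entry through the parasite surface anion channel PSAC; channel blockers reduce lysis of infected cells.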 The following applies: P. falciparum Indochina infected erythrocytes, osmotic lysis OD700; higher = more signal, called active from +8 up or from −8 down.
The nature of test [5]: osmotic lysis modulators in infected erythrocytes, primary screen, PSAC antagonist project, cell-based, P. falciparum Indochina, OD700, 3 h (AID 1156). Particulars: higher = more signal, called active from +8 up or from −8 down.
Test [6] can be described thus: PSAC antagonists in infected red cells, primary screen, cell-based, P. falciparum Indochina, OD700, 18 h (AID 1157). Particulars: P. falciparum Indochina infected erythrocytes, osmotic lysis OD700, 18 h; higher = more signal, called active from +8 up or from −8 down.
Test [7] is described as follows: modulators of S6 phosphorylation in cells, primary screen, cell-based, A549, cytoblot, luminescence, serum-stimulated (AID 1158).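 Further: serum-stimulated A549 lung adenocarcinoma cells; signal is phosphorylated S6 detected by cytoblot immunostaining with HRP secondary.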 Particulars: A549 phospho-S6 cytoblot, 5 h, higher = more signal.
Test [8] has as its target NADPH oxidase 2 (Homo sapiens) (UniProt P04839). As to the kind of experiment: NOX2-dependent H2O2 signal modulators, primary screen, NOX inhibitor project, cell-based, HEK293-NOX2, PMA-stimulated, Amplex Red fluorescence (AID 1159). Further: test concentration not given here. The following applies: 45 min, higher = more signal, called active from +8 up or from −8 down.
The target of test [9] is NADPH oxidase 4 (Homo sapiens) (UniProt Q9NPH5). As to the kind of experiment: NOX4-dependent H2O2 signal modulators, primary screen, NOX inhibitor project, cell-based, HEK293-NOX4, tetracycline-induced, Amplex Red fluorescence (AID 1160). Particulars: 45 min, higher = more signal, called active from +8 up or from −8 down.
Chain of NADPH oxidase 4 (Homo sapiens) (Q9NPH5 whole entry, looked up): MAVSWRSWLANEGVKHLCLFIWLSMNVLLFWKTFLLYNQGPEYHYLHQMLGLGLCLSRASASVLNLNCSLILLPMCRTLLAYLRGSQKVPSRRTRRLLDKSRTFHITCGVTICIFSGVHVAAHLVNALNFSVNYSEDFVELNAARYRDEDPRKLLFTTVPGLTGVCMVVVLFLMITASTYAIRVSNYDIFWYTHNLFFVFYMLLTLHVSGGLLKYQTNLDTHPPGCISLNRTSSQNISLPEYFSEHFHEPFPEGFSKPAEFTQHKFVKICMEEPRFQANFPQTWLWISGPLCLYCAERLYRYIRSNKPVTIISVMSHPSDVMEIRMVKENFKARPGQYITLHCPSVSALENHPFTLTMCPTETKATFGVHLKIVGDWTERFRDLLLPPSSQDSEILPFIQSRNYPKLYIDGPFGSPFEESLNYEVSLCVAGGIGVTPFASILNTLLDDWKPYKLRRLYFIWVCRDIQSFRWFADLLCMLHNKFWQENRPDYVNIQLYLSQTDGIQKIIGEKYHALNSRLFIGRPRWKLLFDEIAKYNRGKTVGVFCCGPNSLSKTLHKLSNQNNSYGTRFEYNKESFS
Test [10] concerns the target NADPH oxidase 5 (Homo sapiens) (UniProt Q96PH1). As to the kind of experiment: NOX5-dependent H2O2 signal modulators, primary screen, NOX inhibitor project, cell-based, HEK293-NOX5, Amplex Red fluorescence (AID 1161). Particulars: HEK293-NOX5, ionomycin, 45 min, higher = more signal.

Where “and” joins values, the source holds several entries; their conditions need not be identical. Equal values may be shown once. Calls of active or inactive are those of the source.

Chain of NADPH oxidase 2 (Homo sapiens) (P04839 whole entry, looked up): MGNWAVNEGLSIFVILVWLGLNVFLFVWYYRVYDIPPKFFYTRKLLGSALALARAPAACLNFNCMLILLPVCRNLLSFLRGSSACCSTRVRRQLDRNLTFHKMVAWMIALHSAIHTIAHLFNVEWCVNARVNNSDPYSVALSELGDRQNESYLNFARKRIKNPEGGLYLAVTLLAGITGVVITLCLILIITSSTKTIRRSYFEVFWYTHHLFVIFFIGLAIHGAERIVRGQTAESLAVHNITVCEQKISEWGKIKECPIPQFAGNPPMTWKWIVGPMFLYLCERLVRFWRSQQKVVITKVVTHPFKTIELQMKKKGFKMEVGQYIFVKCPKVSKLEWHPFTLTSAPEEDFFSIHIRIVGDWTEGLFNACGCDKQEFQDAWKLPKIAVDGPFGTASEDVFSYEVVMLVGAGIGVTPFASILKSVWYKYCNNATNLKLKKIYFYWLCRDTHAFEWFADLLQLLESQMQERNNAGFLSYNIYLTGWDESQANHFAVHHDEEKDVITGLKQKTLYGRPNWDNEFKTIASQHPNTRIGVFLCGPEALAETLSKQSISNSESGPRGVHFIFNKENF
Chain of NADPH oxidase 5 (Homo sapiens) (Q96PH1 whole entry, looked up): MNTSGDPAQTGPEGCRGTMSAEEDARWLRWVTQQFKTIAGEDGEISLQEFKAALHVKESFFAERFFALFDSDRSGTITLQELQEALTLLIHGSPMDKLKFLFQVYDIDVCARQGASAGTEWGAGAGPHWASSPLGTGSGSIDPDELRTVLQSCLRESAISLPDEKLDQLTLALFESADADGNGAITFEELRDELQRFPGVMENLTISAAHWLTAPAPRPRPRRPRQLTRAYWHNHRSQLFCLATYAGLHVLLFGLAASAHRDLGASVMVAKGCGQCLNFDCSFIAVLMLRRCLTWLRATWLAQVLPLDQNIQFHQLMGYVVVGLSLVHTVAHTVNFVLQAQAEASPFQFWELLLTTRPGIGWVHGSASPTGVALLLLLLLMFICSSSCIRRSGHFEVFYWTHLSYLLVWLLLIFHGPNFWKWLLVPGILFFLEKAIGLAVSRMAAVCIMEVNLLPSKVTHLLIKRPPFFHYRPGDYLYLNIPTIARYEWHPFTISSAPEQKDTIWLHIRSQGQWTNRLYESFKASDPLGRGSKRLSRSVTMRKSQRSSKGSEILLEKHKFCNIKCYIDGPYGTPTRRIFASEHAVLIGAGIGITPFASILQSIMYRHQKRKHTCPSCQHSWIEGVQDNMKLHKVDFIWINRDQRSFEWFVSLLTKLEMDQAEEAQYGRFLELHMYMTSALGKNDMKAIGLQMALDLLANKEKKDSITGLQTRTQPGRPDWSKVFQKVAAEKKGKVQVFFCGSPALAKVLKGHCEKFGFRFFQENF

On to `CCOC(=O)NN=C1C[C@@H](O)[C@@H](O)[C@@H]2[C@@H]3C(=O)N(Cc4ccccc4)C(=O)[C@@H]3CC[C@@H]12`, for which the z-score in test [1] was -2.78 (inactive); in test [3], 1.04 (inactive); in test [4], 0.628 (inactive); in test [5], 0.979 (inactive); in test [6], 0.403 (inactive); in test [7], -0.154. Besides, the z-score in test [8] was -0.6 (inactive); in [9] it was -0.393 (inactive); in test [10], -0.365. In addition, the composite z-score in test [2] was -0.641.
On to `COC(=O)C1=C(C)N(Cc2ccccc2)C2=C3C(=O)CCC[C@@H]3[C@@](O)(C(=O)OC)C(=O)N2[C@@H]1c1ccccc1`, for which the z-score was 0.941 (inactive) and 1.15 (inactive) in [1]; -0.0542 (inactive) and 0.644 (inactive) in test [3]; 0.23 (inactive) and -0.736 (inactive) in test [4]; -0.689 (inactive) and 0.924 (inactive) in test [5]; 0.249 (inactive) and -0.767 (inactive) in test [6]; -0.0885 and 0.778 in [7]. The z-score was 1.08 (inactive) and -0.368 (inactive) in test [8]; -0.0562 (inactive) and 0.13 (inactive) in [9]; -0.0435 and -0.704 in [10]. For the same compound, the composite z-score in [2] is -0.0275 and 0.106.
With `COC(=O)C1=C(C)N(Cc2ccccc2)C2=C(C(C)=O)[C@H](c3ccccc3)[C@@](O)(C(=O)OC)C(=O)N2[C@@H]1c1ccccc1`, the z-score is 0.363 (inactive) and -0.426 (inactive) in test [1]; 1.65 (inactive) and 0.383 (inactive) in test [3]; 0.441 (inactive) and -0.0277 (inactive) in [4]; 1.2 (inactive) and -1.16 (inactive) in test [5]; 0.419 (inactive) and -0.175 (inactive) in test [6]; 0.582 and 3.5 in [7]. For the same compound, the z-score in [8] was 2.34 (inactive) and -3.45 (inactive); in [9], 0.687 (inactive) and 0.321 (inactive); in test [10] it was 0.784 and 0.53. Further, the composite z-score in test [2] is -0.0908 and -0.118.
Consider `Cc1ccc(S(=O)(=O)N[C@H]2COC(=O)[C@@H](C)COC(=O)[C@H](C)NC(=O)CC=C[C@H]2C)cc1`, for which the z-score is -0.117 (inactive) in test [1]; -0.306 (inactive) in test [3]; 0.286 (inactive) in [4]; 0.501 (inactive) in test [5]; 0.0584 (inactive) in [6]; -0.177 in test [7]. For the same compound, the z-score in test [8] is -1.36 (inactive); in test [9] it was 0.555 (inactive); in test [10], 0.0658. For the same compound, the composite z-score in test [2] is -0.195.
Take `C=CCN(Cc1ccccc1)C(=O)C1N(c2c(Cl)cccc2CO)C(=O)C2C(C(=O)O)C3C=CC21O3` (stereo not given): the z-score in [1] was 3.44 (inactive) and 0.465 (inactive); in test [3], -0.97 (inactive) and 0.504 (inactive); in test [4], -0.994 (inactive) and 0.698 (inactive); in [5], -0.847 (inactive) and 0.14 (inactive); in test [6], -1.32 (inactive) and 0.357 (inactive); in test [7], 1.33 and -0.0264. Besides, the z-score in [8] is 0.00151 (inactive) and 0.1 (inactive); in test [9], -0.574 (inactive) and -0.406 (inactive); in test [10] it was -0.259 and -0.994. This compound displayed a composite z-score in test [2] of -0.147.
In the case of `C=CCN(C(=O)C1N(c2c(Cl)cccc2CO)C(=O)C2C(C(=O)O)C3C=CC21O3)c1ccc(OC)cc1` (stereo not given), the z-score in [1] is 0.971 (inactive) and 2.55 (inactive); in test [3], 2.56 (inactive) and -0.975 (inactive); in test [4], 0.516 (inactive) and -1.35 (inactive); in test [5], 0.336 (inactive) and -0.988 (inactive); in test [6], 0.287 (inactive) and -1.34 (inactive); in test [7], -0.403 and 1.78. In addition, the z-score was 0.868 (inactive) and -0.148 (inactive) in test [8]; -0.286 (inactive) and -0.651 (inactive) in [9]; -0.136 and 0.192 in [10]. For the same compound, the composite z-score in test [2] was -1.1 and -0.253.
In the case of `CC(C)=NO[C@@H](C)c1cc(-c2c(C)cc(C)cc2C)no1`, the z-score was -2.27 (inactive) in [1]; 0.944 (inactive) in test [3]; 0.371 (inactive) in test [4]; 1.37 (inactive) in [5]; -1.23 (inactive) in test [6]; 0.702 in test [7]. For the same compound, the figures for the z-score in [8], in [9] and in test [10] were -0.639 (inactive), -1.28 (inactive) and -1.13, respectively. In test [2], this compound showed a composite z-score of -0.278.
In the case of `CC(=O)OC[C@H]1O[C@H](C#CC(C)(C)C)C=C[C@@H]1OC(C)=O`, the z-score is 0.192 (inactive) in test [1]; -0.184 (inactive) in test [3]; 0.0987 (inactive) in test [4]; -0.537 (inactive) in test [5]; -0.0954 (inactive) in test [6]; -0.675 in [7]. Moreover, the z-score in [8] was 1.5 (inactive); in test [9] it was 0.847 (inactive); in [10] it was 0.943. Also, the composite z-score in test [2] was -0.0969.
In the case of `COC(=O)c1c2oc(c1C(=O)OC)C(=O)N[C@@H](Cc1ccccc1)Cn1cc(nn1)C1(CCCCC1)NC(=O)N[C@H](CO)CC2`, the z-score is 2.62 (inactive) and 1.74 (inactive) in test [1]; 1.36 (inactive) and 4.41 (inactive) in test [3]; 0.431 (inactive) and 1.49 (inactive) in [4]; 0.557 (inactive) and 0.593 (inactive) in test [5]; 0.454 (inactive) and 0.801 (inactive) in test [6]; 0.427 and 0.173 in [7]. Besides, the z-score is 0.432 (inactive) and 0.428 (inactive) in test [8]; 1.67 (inactive) and -1.49 (inactive) in test [9]; 0.922 and -2.52 in test [10]. Besides, the composite z-score in test [2] was 0.391 and 0.0455.
